SW480 rerep = inducers of DNA re-replication in SW480 colon cancer cells; SW480 DNA re-replication, Hoechst DNA content imaging, 48 h; Potency, µM (highest dose often 46.1 µM), for inactives: top-dose re-replication activation, most hits filed as activators; 340,000 compounds, 1.8% hits; AID 624297; further: % of control where 0% means no effect; nearly all actives have a fitted effect of over 55% in size
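Compounds, transferred as 23 nL by pin tool, were incubated with cells for 48 hr; DNA content per nucleus was then quantified by Hoechst staining and fluorescence plate imaging.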
KB-3-1 tox = kills parental KB-3-1 adenocarcinoma cells; KB-3-1 viability, CellTiter-Glo ATP luminescence, 72 h; 400,000 compounds, 1.4% hits; AID 1347075; Potency, µM (series often up to 46.1 µM), actives largely listed as cytotoxic; further: on the % scale 0 is the no-effect control and ±100 the full control effect; nearly all actives have a fitted effect of over 60% in size
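Here the drug-naive KB-3-1 line serves as comparator for MDR sub-line selectivity; cells received compound titrations, 72 h at 37 °C, then CellTiter-Glo readout.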
ELG1 DNA repair = ELG1-dependent DNA repair inhibition; HEK293T ELG1-luciferase reporter, luminescence, 16 h; DNA damage induced by 5-fluorouridine; 330,000 compounds, 2.3% hits; AID 504467; Potency, µM (doses to about 46.1 µM), for inactives: at the highest dose activity change, negative = inhibition, most hits filed as inhibitors; further: on the % scale 0 is the no-effect control and ±100 the full control effect; nearly all actives have a fitted effect of over 55% in size
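DMSO vehicle served as the neutral condition. Each well held 2,000 cells given 5-fluorouridine plus compound; after 16 hr at 37 °C/5% CO2, ONE-Glo was added and luciferase measured 30 min later.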
MCF10A rerep = DNA re-replication induction in MCF 10a cells; AID 624296; Potency, µM (top dose mostly 46.1 µM), for the others: top-dose activity, positive = re-replication, most hits filed as activators; MCF 10A DNA re-replication, Hoechst nuclear intensity, 48 h; 350,000 compounds, 2.9% hits; further: % of control where 0% means no effect; nearly all actives have a fitted effect of over 50% in size
KB-V1 cytotox = kills drug-selected multidrug resistant KB-V1 cells | KB-V1 MDR cells viability, CellTiter-Glo, 72 h | Potency, µM (highest dose often 46.1 µM), most hits filed as cytotoxic | 400,000 compounds, 3.4% hits | AID 1347076; further: on the % scale 0 is the no-effect control and ±100 the full control effect; nearly all actives have a fitted effect of over 60% in size
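Compound-treated KB-V1 multidrug-resistant cells, 72 h, 37 degrees C; viability by CellTiter-Glo. Fitted qHTS curves give the values.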
* = called active by the depositor; i = inactive; ? = inconclusive; nt = no result shown; ! = a repeat was not active; [ ] = another dose, or the depositor's remark. In the library only some 8.2% were active in any assay of this set; here they are far more common. The call rests on the fitted dose curve; in most records, active means well fitted curve in the direction sought with a large enough effect; inconclusive means small, poorly fitted or top-dose-only effect, or another doubt; inactive means no such curve, though single readings can be large; an effect the other way counts as inactive or inconclusive. Potency means the concentration at half of the fitted maximal effect.

SMILES	SW480 rerep	KB-3-1 tox	ELG1 DNA repair	MCF10A rerep	KB-V1 cytotox
Cn1c(CCc2nc3ccccc3[nH]2)nnc1SCC#N	1%	?	21µM*	10%	i
COc1ccc(CNC(=O)C2(C)Cc3c(-c4ccc(N(C)C)cc4)ccnc3O2)cc1OC (centres undefined)	nt	i	nt	nt	i
COc1ccc(C(C[N+](=O)[O-])c2c(C)[nH]n(-c3ccccc3)c2=O)cc1 (centres undefined)	?	i	-15%	12µM*	i
CC(C)C(C(=O)OCC(=O)c1cccc([N+](=O)[O-])c1)N1C(=O)[C@@H]2[C@H]3CC[C@H](C3)[C@@H]2C1=O (some centres undefined)	-20%	i	-2%	-72%	21µM*
CCC1(c2ccccc2)NC(=O)N(CC(=O)Nc2ccccc2C(=O)N2CCCCC2)C1=O (centres undefined)	4%	i	15%	-1%	i
CCCCn1nc(NC(=O)CC)c2cc3cc(OC)ccc3nc21	21µM*	i	-13%	26µM*	i
Cn1c(SCc2ccc(Cl)cc2)nnc1-c1ccc(NC(=O)CCc2ccccc2)cc1	nt	i	nt	nt	i
CCN1CCN(Cc2ccc(NC(=O)c3ccc(C)c(NC(=O)c4c[nH]c5cc(C(F)(F)F)ccc5c4=O)c3)cc2C(F)(F)F)CC1	1.8µM*	2.3µM*	?	12µM*	?
CCN(CC(=O)Nc1cccc(OC)c1)C(=O)C1CC(=O)N(Cc2ccccc2Cl)C1 (centres undefined)	nt	i	nt	nt	i
CCN(CC)S(=O)(=O)c1ccc(Cl)c(C(=O)NC2CCCC2)c1	-2%	i	-13%	3%	i
O=C(Cc1ccc(NC(=O)C2CCN(C(=O)C3CCCCC3)CC2)cc1)Nc1cccc(C(=O)N2CCCCC2)c1	-7%	i	nt	-37%	i
CCOC(=O)/C(=N\O)C1=NC(C)(C)Cc2ccccc21	23%	i	-5%	17%	i
Cc1cc(C(=O)Nc2ccccc2N2CCOCC2)ccc1[N+](=O)[O-]	-8%	i	-6%	3%	?
Cc1ccc(C2CC2c2n[nH]c(=S)n2-c2cccc(Cl)c2)cc1 (centres undefined)	-5%	i	-1%	23µM*	i
CC(=O)c1ccc(N2CCN(C(=O)c3nn(Cc4ccccc4)c(=O)c4ccccc34)CC2)cc1	-46%[1.84 µM]	i	9.2µM*	?	?
COc1ccc(C(=O)NC2=NCCS2)cc1S(=O)(=O)N1CCOCC1	nt	i	nt	nt	i
CCOC(=O)C1CCN(c2cc3c(cc2NC(=O)c2cc(OC)ccc2Br)n(C)c(=O)n3C)CC1	?	i	?	9%	i
CC(C)N1CCc2c(sc(NC(=O)Cc3ccccc3)c2C(N)=O)C1	-4%	i	-6%	-3%	i
O=C(Nc1ccccc1C(=O)NC1CC1)c1ccc([N+](=O)[O-])o1	6.5µM*	i	?	16µM*	?
Cc1ccc(C2(C)NC(=O)N(CC(=O)N3CCN(C(=O)c4cccs4)CC3)C2=O)cc1 (centres undefined)	-30%	i	11%	26%	i
O=C(/C=C/c1cccc(F)c1)Nc1cc(S(=O)(=O)N2CCOCC2)ccc1Cl	10%	nt	26µM*	?	nt
CCC(=O)Nc1ccc(S(=O)(=O)N2CCC(c3nc4ccccc4[nH]3)CC2)cc1	-6%	i	18µM*	6%	i
CCc1nc2c(OCc3ccc(Cl)cc3Cl)cccn2c1N(C=O)Cc1ccc(OC)cc1	nt	?	nt	nt	18µM*
CN(C)CCN1C(=O)c2oc3ccccc3c(=O)c2C1c1cccc(Br)c1 (centres undefined)	-7%	i	?	0%	10µM*
Cc1ccc(C(=O)CNc2cc(C)ccc2C)cc1	-1%	i	-10%	-9%	i
SMILES	SW480 rerep	KB-3-1 tox	ELG1 DNA repair	MCF10A rerep	KB-V1 cytotox
CCOC(=O)c1ccccc1NC(=O)c1sc2nc3n(c(=O)c2c1C)CCCC3	nt	i	nt	nt	i
O=C(c1ccco1)N(CCC(c1ccccc1)c1ccco1)Cc1ccc(F)cc1 (centres undefined)	?	i	?	10µM*	7.3µM*
CN(C)Cc1nc2c(c(=O)[nH]1)C1(CCCCC1)Cc1ccccc1-2	11%	i	-21%	?	i
CCO/N=C/c1ccc(OC)c(Oc2nc(OC)cc(OC)n2)c1	-1%	i	-13%	?	i
O=C(CSc1nc(-c2ccccc2)c(-c2ccccc2)o1)N1CCOCC1	2%	?	?	16µM*	?
COc1ccc(CNC(=O)c2cccc(C)c2[N+](=O)[O-])cc1	-49%	i	9%	-42%	23µM*
CC(=O)Nc1c(Cl)c2c(c(Cl)c1Br)-c1ccc(Cl)cc1C2	2%	i	nt	6%	?
CN1CCN(C(=O)c2ccccc2Nc2ccc(SC(F)F)cc2)CC1	-4%	i	-5%	1%	i
CCOC(=O)c1ccc(Nc2nc(N)c3cc(OC)c(OC)cc3n2)cc1	?	i	-24%	21µM*	i
CC1CCCN(c2ccc(C(=O)Nc3cccnc3)cc2[N+](=O)[O-])C1 (centres undefined)	1%	i	15µM*	4%	?
C[C@H](CO)N1C[C@H](C)[C@@H](CN(C)S(=O)(=O)c2ccccc2)Oc2ccc(NC(=O)Nc3ccc(C(F)(F)F)cc3)cc2C1=O	-8%[9.22 µM]	?	21µM*	-36%	i
COc1ccc(N2CCN(C(=O)c3cn(C4CCCCC4)c(=O)c4c3c3ccccc3n4C)CC2)cc1	nt	i	nt	nt	i
CN(c1ccccc1)S(=O)(=O)c1cccc(NC(=O)C2=NN(c3ccccc3)C(=O)CC2)c1	?	i	7.3µM*	9%	?
CC1=NN(C(=O)c2ccc(Cn3nc(C)c(Br)c3C)cc2)C(O)(C(F)(F)F)C1 (centres undefined)	-8%	i	-29%	-3%	i
N#CCCn1cc(/C=N/O)c(-c2ccccc2)n1	1%	i	23µM*	2%	i
Cc1cccc(OCCCOc2cccc3cccnc23)c1C	?	?	3%	23µM*	i
O=C(COC(=O)/C=C/c1ccccc1)Nc1nnc(-c2ccccc2)o1	5%	i	-1%	?	i
CCSc1nnc([C@H](Cc2c[nH]c3ccccc23)NC(=O)OC(C)(C)C)o1	3%	i	0%	432%[0.0737 µM]	?
Cc1ccc(NC(=O)CSC2=NCCN2)cc1	15%	i	11%	21µM*	i
CCOC(=O)c1ccc(NC(=O)Cc2coc3cc(C)cc(C)c23)cc1	nt	i	nt	nt	i
Cc1ccc(NC(=O)c2cc(C(=O)c3cc(Cl)ccc3O)cn(-c3ccc(C)cc3)c2=O)cc1	16%	?	26µM*	11%	18µM*
Cc1cc(C)cc(NC(=O)Nc2ccc(-n3ccc(C(F)(F)F)n3)cc2)c1	?	i	?	21µM*	i

Screening data deposited in PubChem BioAssay by National Center for Advancing Translational Sciences (NCATS).
